Hits are enriched below; roughly 1.6% of the tested compounds scored in any of these assays.
HTR2A ag – mouse HTR2A agonism via beta-arrestin recruitment. CHO-K1 mHTR2A beta-arrestin complementation, luminescence; percent of 30 µM serotonin response. activation, % at 7.6 µM. hit rate 0.66% among 360,000. AID 624169;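 active means activation above a run cutoff, the mean activation of all tested compounds plus 3 SD, cut at about 14% in these data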
MOR-DOR ag – OPRM1-OPRD1 heterodimerization agonism; AID 504326; cells, luminescence; P35372+P41143; activation, % at 9.3 µM; hit rate 0.3% among 340,000; in the data active means activation above about 18%
OPRM1-OPRD1 inv – mu-delta opioid heterodimer inverse agonism. inhibition, % at 9.3 µM. cell-based MOR-DOR heterodimer luminescence. hit rate 0.21% among 340,000. P35372+P41143; in the data active means inhibition above about 22%, passing the limit was not always enough
HTR5A inv ag – inverse agonist of human HTR5A in OPRM1-OPRD1 counter-screen. inhibition, % at 9.3 µM. HTR5A cell line, luminescence, inverse agonism. P47898. AID 504634. hit rate 0.083% among 340,000; in the data active means inhibition mostly above about 23%, no sharp cut-off; inactive means mostly below about 18%
Target sequence (P47898 whole entry, looked up): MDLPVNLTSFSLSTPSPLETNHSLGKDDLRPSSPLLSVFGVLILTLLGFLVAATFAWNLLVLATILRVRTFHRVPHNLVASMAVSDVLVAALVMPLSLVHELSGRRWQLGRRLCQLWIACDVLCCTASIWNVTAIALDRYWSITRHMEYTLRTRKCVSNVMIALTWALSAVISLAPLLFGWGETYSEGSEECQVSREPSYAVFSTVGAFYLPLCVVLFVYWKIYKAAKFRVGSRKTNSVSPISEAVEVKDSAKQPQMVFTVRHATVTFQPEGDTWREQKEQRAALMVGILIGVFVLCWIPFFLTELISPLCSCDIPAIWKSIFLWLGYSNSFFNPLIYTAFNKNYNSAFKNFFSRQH
HTR5A ag ctr – HTR5A agonism, opioid heterodimer counter-screen | hit rate 0.61% among 340,000 | P47898 | HTR5A agonist assay, luminescence, cell-based | activation, % at 9.3 µM | AID 504692; in the data active means activation mostly above about 9.5%, no sharp cut-off; inactive means mostly below about 7.6%
OPRM1 ag – OPRM1 agonism in mouse HTR2A counterscreen | shares compounds with HTR2A ag | U2OS OPRM1 beta-arrestin PathHunter, luminescence; DMSO 0%, DAMGO 9.3 µM 100% | hit rate 5.3% among 2,300 | activation, % at 9.3 µM;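 active means mean activation above the mean of DMSO-only wells plus 3 SD, cut at about 0.5% in these data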
HTR2A ag conf – mouse HTR2A agonism confirmed | activation, % at 7.6 µM | CHO-K1 PathHunter beta-arrestin recruitment, luminescence; DMSO 0%, 30 µM serotonin 100% | AID 624381 | hit rate 19% among 2,300 | shares compounds with HTR2A ag;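 active means mean activation across triplicates above the hit threshold derived in the original primary screen, cut at about 15% in these data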
Hits are given with their value; . = inactive; / = not tested or not shown.

SMILES	HTR2A ag	MOR-DOR ag	OPRM1-OPRD1 inv	HTR5A inv ag	HTR5A ag ctr	OPRM1 ag	HTR2A ag conf
C[C@@]12CCC3[C@@](CCC4[C@@]3(C)CCC[C@@]4(C)C(=O)NC3CCCCC3)(CC1=O)C2 (stereo partly drawn)	.	.	.	.	.	/	/
CCOC(=O)C1CCN(Cc2cccc(Oc3ccc(Cl)cc3)c2)CC1	20	.	.	.	.	.	70
OC(COCc1cccs1)CN1CCN(c2ccccn2)CC1 (stereo not drawn)	20	.	.	.	.	.	80
CCc1nnc(NS(=O)(=O)c2ccc(NS(=O)(=O)c3ccccc3[N+](=O)[O-])cc2)s1	.	.	.	.	.	/	/
CC(=O)Nc1ccc(CN(C)c2c(C)nc3ccc(C(=O)N4CCN(c5ccccc5)CC4)cn23)cc1	.	/	/	/	/	/	/
CC1C[N+](=C2C=C(N3CCOCC3)CC(C)(C)C2)CC(C)O1 (stereo not drawn)	.	.	.	.	.	/	/
O=C(/C=C/c1ccc([N+](=O)[O-])cc1)N1CCN(S(=O)(=O)c2ccccc2)CC1	17.6	.	.	.	.	.	.
CCN(CC(=O)Nc1ccc2c(c1)OCCO2)C(=O)c1ccc(Cl)cc1Cl	.	.	.	.	.	/	/
COc1ccc(-c2cc(C(=O)NC3CCCC3)c3ccccc3n2)cc1OC	.	.	.	.	.	/	/
CCOC(=O)N1CCC(N(C(=O)Nc2ccc(Cl)c(Cl)c2)C(C)CC)CC1 (stereo not drawn)	16	.	.	.	.	.	.
CCSc1ccc([C@@H]2[C@H]3C(=O)N(C)C(=O)[C@H]3[C@]3(C(=O)OC)CCCCN23)cc1	17	.	.	.	.	.	.
CC1CN(CC(=O)NCc2ccccc2)CC(C)O1 (stereo not drawn)	15	.	.	.	.	.	.
CCNC(=O)C1(C)CCCN(C(=O)c2ccc(OC)c(F)c2)C1 (stereo not drawn)	.	/	/	/	/	/	/
Cc1ccc2nc(-c3ccc(NC(=O)CN4CCN(C(=O)c5ccco5)CC4)cc3)sc2c1	15	.	.	.	.	.	60
Cc1ccc(CCNS(=O)(=O)c2cc3c(cc2C)NC(=O)CO3)cc1	.	.	.	.	.	/	/
COc1cc(OC)c2c(C)cc(=O)oc2c1C(CCN1CCN(c2ccccc2)CC1)c1ccc2c(c1)OCO2 (stereo not drawn)	21	.	.	.	.	.	72
CC(=O)Nc1ccc(NC(=O)c2cc([N+](=O)[O-])cc([N+](=O)[O-])c2)cc1	.	.	.	.	.	/	/
O=C(O)c1nn(CC(=O)N(C2CCCCC2)C2CCCCC2)c(=O)c2ccccc12	33	.	.	.	.	.	.
CN1CCc2cc(O)c(O)cc2C(c2ccccc2)C1 (stereo not drawn)	17	.	.	.	.	.	78
Cc1ccc(CNCC(O)(c2ccccc2)c2ccccc2)cc1	20	.	.	.	.	.	.
COc1cccc(CN(C)CC(=O)Nc2ccccc2N2CCOCC2)c1OC	.	.	.	.	.	/	/
CC(C)[C@H](NC(=O)c1nn(Cc2ccccc2)c(=O)c2ccccc12)C(=O)O	.	.	.	.	.	/	/
CCN(CC)C(=O)c1sc(N2C(=O)Nc3ccccc3N2O)c(C(=O)OC)c1C	.	.	.	.	.	/	/
O=C(NCc1nnnn1-c1ccc(F)cc1)c1ccc2c(c1)OCO2	.	/	/	/	/	/	/
CCC1(C)CC(CC(=O)O)(c2ccccc2OC)CCO1 (stereo not drawn)	15	.	.	.	.	.	.
SMILES	HTR2A ag	MOR-DOR ag	OPRM1-OPRD1 inv	HTR5A inv ag	HTR5A ag ctr	OPRM1 ag	HTR2A ag conf
O=C(CN1C(=O)NC2(CCc3ccccc32)C1=O)Nc1ccccc1C(F)(F)F (stereo not drawn)	.	.	.	.	.	/	/
CCCCNC(=O)c1ccc2nc(CC)c(N(C)Cc3ccc(OC)cc3)n2c1	.	/	/	/	/	/	/
Cc1cc(C(=O)OCC(=O)NCc2ccc(Cl)cc2)c(C)o1	.	.	.	.	.	/	/
Cc1ccc(CNC(=O)c2cc3c(=O)n(C)c4ccccc4c3n2C)o1	.	.	.	.	.	/	/
NS(=O)(=O)c1ccc(CCNC(=O)Cc2ccc(S(=O)(=O)N3CCCC3)s2)cc1	.	.	.	.	.	/	/
COCCN(C(=S)Nc1ccccc1OC)C1CCN(C(C)=O)CC1	.	.	.	.	.	/	/
CCOc1ccc(NC(=O)NCCN2CCN(c3ccccc3F)CC2)cc1	.	.	.	.	.	/	/
CCC(C)NC(=O)C1CCN(S(=O)(=O)c2cc([N+](=O)[O-])ccc2Cl)CC1 (stereo not drawn)	24.1	.	.	.	.	.	.
O=C(NCC(=O)N1CCCCCCC1)c1cccc([N+](=O)[O-])c1	15	.	.	.	.	.	.
CC(C)CC1Nc2ccc(C(=O)NCCCN3CCCCC3C)cc2NC1=O (stereo not drawn)	.	.	.	.	.	/	/
CCOc1ncccc1C(=O)N(CC)CC(=O)NCc1ccc(F)cc1	.	.	.	.	.	/	/
CC(Sc1ccc(Cl)cc1)C(=O)N(C)CC(=O)Nc1ccc(N2CCOCC2)cc1 (stereo not drawn)	18	.	.	.	.	.	.
O=C(NN=Cc1c(F)c(F)c(F)c(F)c1F)c1ccc(NS(=O)(=O)c2cccs2)cc1	.	.	.	.	.	/	/
COc1cc([N+](=O)[O-])ccc1NC(=O)/C=C\C(=O)O	22	.	.	.	.	.	.
COc1cc(C(C)=O)ccc1OCC(=O)Nc1cc(C)on1	.	.	.	.	.	/	/
CCn1c(-c2ccccc2)c[nH]c1=S	.	.	.	.	.	/	/
O=C(CN1CCN(c2ccccn2)CC1)Nc1ccccc1	.	.	.	.	.	/	/
O=C(Cc1cccc(NC(=O)C2CCCN(C(=O)C3CCC3)C2)c1)Nc1ccc(C(=O)N2CCOCC2)cc1 (stereo not drawn)	29	.	.	.	.	.	.
O=[N+]([O-])c1cc2no[n+]([O-])c2cc1N1CCCCC1	.	.	.	.	.	/	/
Cc1cc2c(=O)[nH]c(N)nc2[nH]1	16	/	/	/	/	.	.
Cc1ccc(S(=O)(=O)N2CCCCC2)cc1NS(=O)(=O)c1ccc(Cl)c(C(=O)O)c1	17.3	.	.	.	.	.	.
COCCN1Cc2cccc(C(=O)NCc3ccccc3OC)c2C1=O	.	.	.	.	.	/	/
CSc1ccc(CCNC(=O)CCc2nnc3ccc(N4CCCCC4)nn23)cc1	20	.	.	.	.	0.7	.
CCOC(=O)c1sc2nc(C)nc(N3CCN(c4ncccn4)CC3)c2c1C	.	.	.	.	.	/	/
Cc1ccc(C(=O)c2nc(C(=O)NCCO)nc3ccccc23)cc1	16	.	.	.	.	.	.
CC(=O)Nc1ccc(/C=N/NS(=O)(=O)c2cc(C)ccc2C)cc1	.	.	.	.	.	/	/
CC1CCN(c2ncnc3nc[nH]c23)CC1	25	.	.	.	.	.	.
CCOC(=O)CCCNC(=O)COc1ccccc1C#N	19.2	.	.	.	.	.	.
O=C(OCc1cn([C@@H]2C[C@H](c3ccccc3)N(C(=O)c3cccs3)C[C@H]2O)nn1)c1ccccc1	.	/	/	/	/	/	/
Cc1ccc(Cn2cc(CN3CC(N4CCN(Cc5cccc(C)c5)CC4)CS3(=O)=O)nn2)cc1 (stereo not drawn)	.	/	/	/	/	/	/

Bioassay records: PubChem, The Scripps Research Institute Molecular Screening Center
